The nature of assay [1]: compounds altering circadian rhythm period length – cell-based, LOPAC library, luminescence reporter (AID 2774; call rule not given here;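 also: values are relative to mean of DMSO wells on each plate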). The following applies: circadian reporter cells, at 7 µM, actives lie on both sides.
Assay [2] is described as follows: growth inhibition, single agent or in combination, cell-based, chromothripsis tumors, cisplatin or BGB combos (AID 1671449).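 Also: cells exposed for 96 hours; 0% = vehicle DMSO and 100% = killing by high DMSO.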 To be noted: LFS_MB_P medulloblastoma cells.
Assay [3] in a line: growth inhibition, single agent and combos, cell-based, chromothripsis tumors, cisplatin or BGB combos (AID 1671450).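 Also: cells exposed to compound for four days; 0% = vehicle DMSO and 100% = cell killing by high DMSO.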 To be noted: HDN33 neuroblastoma cells, stronger effect = higher value.
A short description of assay [4]: growth inhibition, single agents and combos, ICB984, cell-based, cisplatin or BGB combos, synergistic combos for chromothripsis tumors (AID 1671451; call rule not given here;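 also: cells exposed for 96 hours before readout; 0% = vehicle DMSO and 100% = killing by high DMSO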). The following applies: ICB984 medulloblastoma cells, drug combinations, stronger effect = higher value.
A short description of assay [5]: growth inhibition, single agents and combos, LFS_MB_1R, cell-based, cisplatin or BGB combos, synergistic combos for chromothripsis tumors (AID 1671452).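 Also: cells exposed for 96 hours before readout.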 The following applies: LFS_MB_1R medulloblastoma cells, stronger effect = higher value.
The nature of assay [6]: growth inhibition, single agents and combos, HTB85, cell-based, BGB or cisplatin IC20 combos, synergistic combos for chromothripsis tumors (AID 1671453).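 Also: cells exposed for 96 hours before readout; 0% = vehicle DMSO and 100% = high DMSO killing control.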 To be noted: HTB85 osteosarcoma cells, drug combinations, stronger effect = higher value.
Assay [7] can be described thus: growth inhibition, single agents and combos, CRL2098, cell-based, BGB or cisplatin IC20 combos, synergistic combos for chromothripsis tumors (AID 1671454).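 Also: cells exposed for 96 h before readout; 0% = vehicle DMSO and 100% = killing by high DMSO.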 To be noted: CRL2098 osteosarcoma cells, drug combinations, stronger effect = higher value.
Assay [8] can be described thus: growth inhibition, single agents and combos, HD-MB03, cell-based, BGB or cisplatin IC20 combos, synergistic combos for chromothripsis tumors (AID 1671455; in the data active = inhibition above about 83%;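 also: 0% = vehicle DMSO and 100% = high DMSO as cytotoxic control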). The following applies: HD-MB03 medulloblastoma cells, stronger effect = higher value.
Assay [9] is described as follows: growth inhibition, single agents and combos, UWB1.289, cell-based, BGB or cisplatin combos, synergistic combos for chromothripsis tumors (AID 1671456).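 Also: cells exposed to compound for four days; 0% = vehicle DMSO and 100% = killing by high DMSO.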 The following applies: UWB1.289 ovarian carcinoma cells, stronger effect = higher value.
The nature of assay [10]: growth inhibition, single agents and combos, LFS_MB_2R, cell-based, cisplatin combos, synergistic combos for chromothripsis tumors (AID 1671457).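 Also: cells exposed to compound for four days before readout.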 To be noted: LFS_MB_2R medulloblastoma cells, stronger effect = higher value.
Assay [11] in a line: growth inhibition, MDA-MB-436, cell-based, BGB or cisplatin combos, synergistic combos for chromothripsis tumors (AID 1671458; call rule not given here;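 also: cells exposed for 96 hours; 0% = vehicle DMSO and 100% = killing by high DMSO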). The following applies: MDA-MB-436 breast carcinoma growth inhibition, drug combinations, stronger effect = higher value.
The nature of assay [12]: UWB1.289_BRCA1 ovarian cancer growth, cell-based, BGB or cisplatin combinations (AID 1671459). To be noted: UWB1.289 BRCA1 ovarian carcinoma, drug combinations, stronger effect = higher value.
A short description of assay [13]: drug combination toxicity in non-malignant astrocytes – cell-based, BGB or cisplatin IC20 combos, cytotoxicity control for chromothriptic childhood tumor combination screen (AID 1671460).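 Also: cells exposed to compounds for 96 hours before viability readout; 0% = vehicle and 100% = killing control.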 The following applies: Human astrocytes, viability inhibition, drug combinations, at 0.5 µM, stronger effect = higher value.
Assay [14] can be described thus: BT084 cell growth, single and combined drugs, ICGC_MB145, cisplatin and BGB IC40 combos (AID 1671461).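 Also: cells exposed to drugs for 96 hours; 0% = vehicle DMSO and 100% = high DMSO full killing control.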 To be noted: BT084 medulloblastoma cells, drug combinations, stronger effect = higher value.
Assay [15] in a line: RCMB18 cell growth, single agent and combined, cisplatin and BGB IC40 combos (AID 1671462).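 Also: cells exposed to compound for four days.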 To be noted: RCMB18 medulloblastoma cells, stronger effect = higher value.
Assay [16] in a line: CRL1545 cell growth, single agent and combined, cisplatin and BGB IC20 combos (AID 1671464).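 Also: cells exposed to compound for 96 hours before readout; 0% = vehicle DMSO and 100% = high DMSO killing control.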 To be noted: CRL1545 osteosarcoma cells, stronger effect = higher value.
A short description of assay [17]: antimalarial activity against Dd2 strain (AID 2302;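 active = growth inhibition above 50% at the single 2 µM test dose, taken to imply half-maximal potency below 2 µM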;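 also: 0% = DMSO untreated growth and 100% = chloroquine plus artemisinin killed control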). To be noted: P. falciparum Dd2 in RBCs, LDH growth readout, 72 h; at 2 µM; stronger effect = higher value.
Assay [18] can be described thus: human hepatoma cell viability loss – ATP luminescence, cytotoxicity control for P. falciparum antimalarial project, primary screen (AID 2303;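 active = inhibition above 50%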;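 also: 0% = DMSO wells and 100% = digitonin-killed cells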). To be noted: HepG2 viability, 24-48 h, at 10 µM, stronger effect = higher value.
Assay [19] has as its target L-lactate dehydrogenase (Plasmodium falciparum (isolate CDC / Honduras)) (UniProt Q27743). As to the kind of experiment: PfLDH activity inhibition – cell lysate, 3D7 strain, counter-screen for P. falciparum growth inhibition project (AID 2304; call rule not given here;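 also: 0% = vehicle and 100% = reference inhibitor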). The following applies: P. falciparum 3D7 crude extract, LDH APAD/NBT absorbance; at 2 µM; stronger effect = higher value.
The nature of assay [20]: inhibition of 3D7 malaria parasite growth – strain 3D7 (AID 2306; call rule not given here;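 also: 0% = DMSO wells and 100% = chloroquine plus artemisinin control wells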). The following applies: P. falciparum 3D7 erythrocytic growth, LDH absorbance, 72 h; at 2 µM; stronger effect = higher value.
[21] abbreviates: measured here: combination with BGB IC40, at 0.05 µM.
The mark [22] stands for this setting: measured here: with BGB IC20 combination, at 0.5 µM.
Where [23] appears, read: measured here: with cisplatin IC20 combination, at 0.5 µM.
Setting [24] is: measured here: combination with cisplatin, at 0.5 µM.
[25] abbreviates: measured here: combination with cisplatin, at 5 µM.

The structures appear in SMILES notation. Where “and” joins values, the source holds several entries; their conditions need not be identical. Equal values may be shown once. Calls of active or inactive are those of the source. Rule as the data show it, unless noted: active = inhibition above about 80%; inactive = the rest.

L-lactate dehydrogenase (Plasmodium falciparum (isolate CDC / Honduras)), sequence (Q27743 whole entry, looked up): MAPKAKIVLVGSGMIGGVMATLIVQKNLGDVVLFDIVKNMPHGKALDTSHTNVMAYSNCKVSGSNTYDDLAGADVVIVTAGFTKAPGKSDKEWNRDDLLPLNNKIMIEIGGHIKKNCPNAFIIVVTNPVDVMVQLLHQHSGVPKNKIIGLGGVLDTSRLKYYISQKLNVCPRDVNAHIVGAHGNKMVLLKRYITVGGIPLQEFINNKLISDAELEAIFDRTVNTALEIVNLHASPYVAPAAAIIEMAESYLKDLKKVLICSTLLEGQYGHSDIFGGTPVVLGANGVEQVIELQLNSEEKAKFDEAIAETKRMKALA

For `COc1ccc2[nH]cc(CCN(C)C)c2c1`, in [1], the period change was 0.045 h (inactive).
On to `CC(O)C(C)OC(=O)[C@@H]1C[C@@H]2c3cccc4c3c(cn4C(C)C)C[C@H]2N(C)C1` (stereo partly specified), for which the period change in [1] was 0.035 h (inactive).
Regarding `Cc1c(N)nc(C(CC(N)=O)NCC(N)C(N)=O)nc1C(=O)NC(C(=O)NC(C)C(O)C(C)C(=O)NC(C(=O)NCCc1nc(-c2nc(C(=O)NCCC[S+](C)C)cs2)cs1)C(C)O)C(O[C@@H]1O[C@@H](CO)[C@@H](O)[C@H](O)[C@@H]1O[C@H]1O[C@H](CO)[C@@H](O)[C@H](OC(N)=O)[C@@H]1O)c1cnc[nH]1` (stereo partly specified), the inhibition (commonly the change of the read-out against control, counted positive when it falls) in [2] (at 0.5 µM, stronger effect = higher value) is -26.9% (inactive) and -11.5% (inactive); in assay [2] (measured here: combination with BGB IC20, at 0.005 µM), 28.9% and -33.7%; in [2] (measured here: combination with BGB IC40, at 0.005 µM), -4.08% and -32.1%; in assay [2] (setting [21]) it was 1.25% and -43.8%; in assay [2] (measured here: combination with cisplatin, at 0.5 µM, stronger effect = higher value) it was -37.7% and -28%; in [2] (measured here: combination with cisplatin, at 5 µM, stronger effect = higher value) it was -0.936% and -58.3%. Moreover, the inhibition in [3] (BGB combo, at 5 µM) is 94.9% and 96.7%; in assay [3] (at 0.5 µM) it was 56.2% (inactive) and 63.6% (inactive); in [3] (cisplatin combo, at 5 µM) it was 90% and 97.3%; in [3] (setting [22]) it was 57.4% and 65.6%; in assay [3] (setting [23]), 46.8% and 53.3%; in [3] (single agent, at 5 µM) it was 95% and 97.6%. In addition, the inhibition in [4] (BGB IC20 combo, at 0.005 µM) is 15.2% and 12.8%; in [4] (BGB IC40 combo, at 0.005 µM) it was -5.04% and -17.2%; in assay [4] (BGB IC40 combo, at 0.05 µM), 2.59% and -11.2%; in assay [4] (at 0.5 µM), -18.3% (inactive) and -34.3% (inactive); in assay [4] (cisplatin combo, at 0.05 µM), -0.135% and -15.2%; in assay [4] (cisplatin combo, at 0.5 µM), -22.6% and -41.3%. Further, the inhibition is -35.8% and -29.6% in assay [4] (cisplatin combo, at 5 µM); -30.1% and -12.5% in assay [4] (measured here: 5 uM single agent, at 5 µM); -1.28% (inactive) and 4.59% (inactive) in assay [5] (at 0.5 µM); -22.4% and 5.32% in assay [5] (setting [21]); 19.1% and 22.6% in [5] (setting [24]); 2.08% and 20.3% in [5] (setting [25]). Further, the inhibition is 23% (inactive) and 30.3% (inactive) in assay [6] (at 0.5 µM); 21.6% and 26.9% in [6] (measured here: with BGB IC20, at 0.5 µM); 61.8% and 92.6% in assay [6] (measured here: with BGB IC20, at 5 µM); 14.2% and 23.1% in assay [6] (measured here: with cisplatin IC20, at 0.5 µM); 54.6% and 74.3% in assay [6] (measured here: with cisplatin IC20, at 5 µM); 73.7% and 82.2% in [6] (single agent, at 5 µM). Further, the inhibition in assay [7] (at 0.5 µM) is 33.9% (inactive) and 38.3% (inactive); in [7] (measured here: combination with BGB at IC20, at 0.5 µM), 21% and 37.5%; in assay [7] (measured here: combination with cisplatin at IC20, at 0.5 µM) it was 31% and 27.7%; in [8] (at 0.5 µM), 48.5% (inactive) and 64.8% (inactive); in assay [8] (measured here: combo with BGB at IC20, at 0.5 µM), 54.2% and 75.3%; in assay [8] (measured here: combo with cisplatin at IC20, at 0.5 µM), 40% and 68.2%. Also, the inhibition in [9] (at 0.5 µM) is 22.8% (inactive) and 41.7% (inactive); in assay [9] (measured here: inhibition with BGB combination, at 0.05 µM), 12.4% and -1.23%; in assay [9] (measured here: inhibition with cisplatin combination, at 0.05 µM) it was 12.6% and 30.8%; in [10] (at 0.5 µM), -1.61% (inactive) and -19.6% (inactive); in assay [10] (setting [24]), 1.34% and -24.5%; in assay [10] (setting [25]) it was -27.5% and -11.4%. Besides, the inhibition was 15.9% (inactive) and 17.6% (inactive) in [11] (at 0.5 µM); 8.64% and 0.685% in assay [11] (measured here: BGB combination, at 0.5 µM); 29.8% and 10.1% in [11] (measured here: BGB combination, at 5 µM); 17.1% and 11.9% in assay [11] (measured here: cisplatin combination, at 0.5 µM); 42.7% and 28.7% in [11] (measured here: cisplatin combination, at 5 µM); 33.2% and 41.4% in [12] (BGB combination, concentration series, at 5 µM). For the same compound, the inhibition in [12] (at 0.5 µM) is 17% (inactive) and 31.1% (inactive); in [12] (cisplatin combination, concentration series, at 5 µM), 31.9% and 22.9%; in [13] it was 35.7% (inactive) and 41.9% (inactive); in assay [13] (measured here: combo with BGB IC20), 41.1% and 49.2%; in [13] (measured here: combo with cisplatin IC20) it was 9.83% and 15.3%; in assay [14] (at 0.5 µM) it was -4.03% (inactive) and -7.21% (inactive). In addition, the inhibition was -3.29% and -12.5% in [14] (cisplatin combination, at 0.5 µM); 4.08% and 10.3% in [14] (cisplatin combination, at 5 µM); -1.66% and -25.1% in assay [14] (measured here: BGB IC40 combination 0.05 uM, at 0.05 µM); -12.7% and -10.7% in assay [14] (single agent, at 5 µM); 32.3% (inactive) and -22.9% (inactive) in assay [15] (at 0.5 µM); 15.5% and 7.73% in assay [15] (cisplatin combo, at 5 µM). Moreover, the inhibition in assay [15] (measured here: BGB IC40 combination, at 0.05 µM) was -15.7% and -30.1%; in [15] (setting [24]) it was 27.9% and 2.02%; in assay [15] (single agent, at 5 µM), -20% and -46.7%; in assay [16] (at 0.5 µM), 32% (inactive) and 45.1% (inactive); in [16] (setting [22]), 25.4% and 41.5%; in [16] (setting [23]), 33.8% and 46%. Further, the inhibition in [16] (single agent, at 0.05 µM) is 23% and 12.8%; in [16] (single agent, at 5 µM), 88.5% and 95.5%.
For `CCN1C[C@]2(C)CC[C@H](O)[C@@]34C5C[C@@H]6[C@@H](OC)C[C@@](O)(C5[C@H]6O)[C@@H](CC23)C14` (stereo partly specified), the period change in [1] was 0.055 h (inactive).
As for `COC(=O)c1ccc(CC(C)NCC(O)c2cccc(C(F)(F)F)c2)cc1` (stereo unspecified), the growth inhibition in assay [17] was 87% (active) and 73% (active); in [20], 97% (active) and 94% (active). Besides, the inhibition was -8% (inactive) and -9% (inactive) in assay [18]; -4% (inactive) and -1% (inactive) in assay [19].
Turning to `N[C@@H](Cn1cc(I)c(=O)[nH]c1=O)C(=O)O`, the period change in [1] is -0.19 h (inactive).
